# Data from PubChem BioAssay.
# Active and inactive are the calls of the source.
# Columns and labels:
# [1] = small molecules captured by biotinylated probe aFSTL3 – biochemical, small-molecule microarray, fluorescence 635/667, stem cell growth factor project, primary screen (AID 1064); conditions: higher = more signal;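 note: measures binding of the biotinylated anti-FSTL3 antibody to printed compounds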
# [2] = binders from COS7 lysate, DM2A8 probe, primary screen, torsin A project, cell lysate, small-molecule microarray, fluorescence 635/667 (AID 1065); conditions: higher = more signal, COS7 lysate expressing mutant human TOR1A
# [3] = small molecules captured by biotinylated probe aFGF2 – biochemical, small-molecule microarray, fluorescence 635/667, stem cell growth factor project, primary screen (AID 1067); conditions: higher = more signal;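 note: measures binding of biotinylated aFGF2 protein to printed compounds on slides; z-score merges feature fluorescence and signal-to-noise across triplicate slides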
# [4] = small molecules captured by biotinylated probe aFGF10 – biochemical, small-molecule microarray, fluorescence 635/667, stem cell growth factor project, primary screen (AID 1071); conditions: higher = more signal;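 note: score merges 667 nm spot intensity and signal to noise from triplicate slides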
# [5] = target: Neurogenic locus notch homolog protein 2 (Homo sapiens) (UniProt Q04721); assay: small molecules binding Notch2 protein – biochemical, small-molecule microarray, 635 nm fluorescence, stem cell growth factors, primary screen (AID 1073); conditions: higher = more signal
# [6] = target: Pro-neuregulin-1, membrane-bound isoform (Homo sapiens) (UniProt Q02297); assay: small molecules binding neuregulin-1 protein – biochemical, small-molecule microarray, fluorescence 635/667, psychiatric disease protein project, primary screen (AID 1075); conditions: NRG1 binding, 635 nm fluorescence, higher = more signal;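 note: score combines 667 nm spot fluorescence with signal to noise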
# [7] = system: Neuregulin-1 EGF-like domain; assay: small molecules binding NRG1 EGF domain – biochemical, small-molecule microarray, 635 nm fluorescence, primary screen (AID 1081); conditions: higher = more signal;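 note: binding of the protein to compounds printed on small-molecule microarray slides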
# [8] = FRG1 expression reporter modulators in myotubes – cell-based, C2C12 myotubes, firefly/Renilla luciferase, luminescence, FRG1 inhibition for FSHD, primary screen (AID 1084); conditions: FRG1 promoter luciferase, higher = more signal, called active from +8 up or from −8 down
# [9] = small molecules captured by biotinylated probe aFST – biochemical, small-molecule microarray, fluorescence 635/667, stem cell growth factor project, primary screen (AID 1086); conditions: higher = more signal;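 note: score merges 667 nm fluorescence with signal-to-noise of each printed compound spot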
# [10] = binders of probe aHhip on microarray, primary screen, stem cell growth factor project, biochemical, small-molecule microarray, fluorescence 635/667 (AID 1087); conditions: higher = more signal;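 note: score merges spot fluorescence at 667nm with spot signal to noise ratio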
# [11] = system: PRMT1 (protein arginine N-methyltransferase 1); assay: small molecules binding arginine methyltransferase PRMT1 – biochemical, small-molecule microarray, 635 nm fluorescence, primary screen (AID 1088); conditions: higher = more signal;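 note: binding of Prmt1 protein to compounds spotted on small-molecule microarray slides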
# [12] = growth effects on S. cerevisiae YJM789 – YJM789 clinical isolate, OD600, 24 h, basal, primary screen (AID 1089); conditions: higher = more signal, called active from +8 up or from −8 down;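 note: growth of clinical yeast isolate S. cerevisiae YJM 789 seeded 1000 cells per well; test concentration not given here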
# [13] = S. pombe growth modifiers, basal conditions – strain 972, OD600, 24 h, no modulator, primary screen (AID 1090);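 note: basal condition with compound alone and no growth modifier present; test concentration not given here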; conditions: S. pombe 972 growth, higher = more signal, called active from +8 up or from −8 down
# [14] = budding yeast growth modifiers under rapamycin – strain BY4716, OD600, 96 h, primary screen (AID 1091); note: test concentration not given here; conditions: S. cerevisiae BY4716 + rapamycin, higher = more signal, called active from +8 up or from −8 down
# [15] = target: Torsin-1A-interacting protein 2 (Homo sapiens) (UniProt Q8NFQ8); assay: small molecules binding lysate-expressed LULL1 – cell lysate, human LULL1 lysate, 635/667 nm fluorescence, primary screen (AID 1092); conditions: small-molecule microarray, hLULL1 lysate binding, 635 nm fluorescence; higher = more signal;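 note: probe is lysate of COS7 cells overexpressing human LULL1; score merges per-feature 667 nm fluorescence with signal-to-noise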
# [16] = optical density change of DRC41 E. coli – strain DRC41, OD650, 24 h, E. coli filamentation project, primary screen (AID 1093);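 note: MC1000 strain lacking acrAB efflux and sulA so SOS filamentation is blocked; test concentration not given here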; conditions: E. coli DRC41 growth, higher = more signal, called active from +8 up or from −8 down
# [17] = probe aLefty2 binding to arrayed compounds – biochemical, biotinylated probe, 635/667 nm fluorescence, primary screen (AID 1094); conditions: small-molecule microarray, higher = more signal;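 note: score merges spot fluorescence near 667 nm with spot signal-to-noise ratio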
# [18] = system: Noggin (protein binding on small-molecule microarray); assay: small molecules binding Noggin protein – biochemical, 635/667 nm fluorescence, primary screen (AID 1095); conditions: 635 nm fluorescence, higher = more signal;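 note: score merges 667 nm feature fluorescence with signal to noise over triplicate slides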
# [19] = target: Neurogenic locus notch homolog protein 3 (Homo sapiens) (UniProt Q9UM47); assay: small molecules binding NOTCH3 protein – biochemical, 635/667 nm fluorescence, primary screen (AID 1096); conditions: small-molecule microarray, 635 nm fluorescence, higher = more signal
# [20] = probe aEGFR binding to arrayed compounds – biochemical, biotinylated probe, 635/667 nm fluorescence, primary screen (AID 1097); conditions: small-molecule microarray, higher = more signal;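 note: probe is a biotinylated anti-EGFR antibody binding compounds printed on slides; score combines fluorescence near 667 nm and signal to noise of each spot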
# Chain of Torsin-1A-interacting protein 2 (Homo sapiens) (Q8NFQ8 whole entry, looked up): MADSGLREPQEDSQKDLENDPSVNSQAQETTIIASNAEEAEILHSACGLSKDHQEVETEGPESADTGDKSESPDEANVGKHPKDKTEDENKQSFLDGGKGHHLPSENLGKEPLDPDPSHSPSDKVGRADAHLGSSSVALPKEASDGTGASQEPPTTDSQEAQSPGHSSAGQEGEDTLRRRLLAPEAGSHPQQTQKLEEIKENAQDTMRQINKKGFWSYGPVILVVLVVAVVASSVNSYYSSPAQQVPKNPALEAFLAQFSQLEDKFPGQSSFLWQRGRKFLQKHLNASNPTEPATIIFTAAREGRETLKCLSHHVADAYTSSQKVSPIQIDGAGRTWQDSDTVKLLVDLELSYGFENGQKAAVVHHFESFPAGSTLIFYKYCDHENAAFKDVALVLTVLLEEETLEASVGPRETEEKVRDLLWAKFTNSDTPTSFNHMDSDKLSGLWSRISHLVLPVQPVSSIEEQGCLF
# Chain of Neurogenic locus notch homolog protein 2 (Homo sapiens) (Q04721 whole entry, looked up, canonical isoform): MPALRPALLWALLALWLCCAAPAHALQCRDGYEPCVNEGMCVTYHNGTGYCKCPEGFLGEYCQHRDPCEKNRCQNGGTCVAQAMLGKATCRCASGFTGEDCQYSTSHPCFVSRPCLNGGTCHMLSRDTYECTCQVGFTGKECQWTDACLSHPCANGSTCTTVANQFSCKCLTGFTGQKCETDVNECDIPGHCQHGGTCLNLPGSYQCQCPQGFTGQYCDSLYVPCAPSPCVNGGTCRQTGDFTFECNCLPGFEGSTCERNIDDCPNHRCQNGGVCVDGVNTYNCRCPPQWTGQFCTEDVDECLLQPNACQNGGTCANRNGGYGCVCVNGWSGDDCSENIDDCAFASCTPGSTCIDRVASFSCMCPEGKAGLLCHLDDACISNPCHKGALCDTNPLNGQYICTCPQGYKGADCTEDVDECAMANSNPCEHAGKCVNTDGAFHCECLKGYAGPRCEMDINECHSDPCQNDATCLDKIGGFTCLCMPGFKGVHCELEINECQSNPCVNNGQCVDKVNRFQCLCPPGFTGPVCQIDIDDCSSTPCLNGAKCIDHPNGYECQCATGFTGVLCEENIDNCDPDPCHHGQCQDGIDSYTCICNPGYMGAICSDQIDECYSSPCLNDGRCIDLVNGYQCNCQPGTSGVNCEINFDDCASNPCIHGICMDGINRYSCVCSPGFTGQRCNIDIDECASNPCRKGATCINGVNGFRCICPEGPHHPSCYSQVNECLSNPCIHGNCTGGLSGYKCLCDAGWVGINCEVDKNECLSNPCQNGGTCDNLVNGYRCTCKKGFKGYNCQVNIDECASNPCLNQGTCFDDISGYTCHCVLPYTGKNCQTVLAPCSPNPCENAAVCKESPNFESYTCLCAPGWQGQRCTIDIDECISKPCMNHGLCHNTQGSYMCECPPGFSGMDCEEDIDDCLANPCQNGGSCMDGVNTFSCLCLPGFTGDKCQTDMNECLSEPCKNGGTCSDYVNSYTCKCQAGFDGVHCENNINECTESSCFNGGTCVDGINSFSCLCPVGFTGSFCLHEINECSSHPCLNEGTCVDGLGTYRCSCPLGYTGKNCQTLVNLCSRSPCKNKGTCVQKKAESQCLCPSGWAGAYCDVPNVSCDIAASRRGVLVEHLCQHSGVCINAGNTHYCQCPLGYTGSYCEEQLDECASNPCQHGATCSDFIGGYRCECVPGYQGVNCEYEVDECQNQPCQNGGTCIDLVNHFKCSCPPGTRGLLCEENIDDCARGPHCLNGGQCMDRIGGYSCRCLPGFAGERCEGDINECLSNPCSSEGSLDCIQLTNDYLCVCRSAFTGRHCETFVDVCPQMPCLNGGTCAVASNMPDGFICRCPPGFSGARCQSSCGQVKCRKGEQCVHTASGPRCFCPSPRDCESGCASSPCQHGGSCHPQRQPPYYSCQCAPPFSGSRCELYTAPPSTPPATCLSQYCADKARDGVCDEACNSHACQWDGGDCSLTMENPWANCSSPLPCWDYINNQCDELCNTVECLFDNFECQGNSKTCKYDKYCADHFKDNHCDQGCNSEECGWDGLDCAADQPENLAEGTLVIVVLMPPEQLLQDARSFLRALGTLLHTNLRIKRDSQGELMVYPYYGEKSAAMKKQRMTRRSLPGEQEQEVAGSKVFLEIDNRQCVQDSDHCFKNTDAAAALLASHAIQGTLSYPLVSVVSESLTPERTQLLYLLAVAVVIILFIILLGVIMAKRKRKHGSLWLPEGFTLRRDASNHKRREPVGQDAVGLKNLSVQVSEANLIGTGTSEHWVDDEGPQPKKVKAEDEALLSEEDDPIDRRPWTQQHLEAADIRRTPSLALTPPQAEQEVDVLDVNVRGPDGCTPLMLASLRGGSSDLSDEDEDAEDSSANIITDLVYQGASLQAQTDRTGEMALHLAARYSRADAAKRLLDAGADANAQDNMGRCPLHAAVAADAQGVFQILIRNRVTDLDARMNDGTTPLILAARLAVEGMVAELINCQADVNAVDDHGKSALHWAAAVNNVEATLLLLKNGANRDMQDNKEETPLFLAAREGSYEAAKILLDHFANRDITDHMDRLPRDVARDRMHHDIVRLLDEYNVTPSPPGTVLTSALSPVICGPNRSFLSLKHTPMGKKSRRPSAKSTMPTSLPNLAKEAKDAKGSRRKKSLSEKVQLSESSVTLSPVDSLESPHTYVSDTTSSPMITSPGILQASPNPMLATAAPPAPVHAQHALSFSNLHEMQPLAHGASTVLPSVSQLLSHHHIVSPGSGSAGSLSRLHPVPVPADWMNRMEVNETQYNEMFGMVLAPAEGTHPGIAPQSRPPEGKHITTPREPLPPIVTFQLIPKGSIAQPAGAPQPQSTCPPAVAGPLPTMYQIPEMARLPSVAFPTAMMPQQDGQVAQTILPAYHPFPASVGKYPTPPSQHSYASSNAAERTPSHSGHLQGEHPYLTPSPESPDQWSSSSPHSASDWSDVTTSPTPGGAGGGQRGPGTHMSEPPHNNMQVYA
# Chain of Pro-neuregulin-1, membrane-bound isoform (Homo sapiens) (Q02297 whole entry, looked up, the tested form may be a part, canonical isoform): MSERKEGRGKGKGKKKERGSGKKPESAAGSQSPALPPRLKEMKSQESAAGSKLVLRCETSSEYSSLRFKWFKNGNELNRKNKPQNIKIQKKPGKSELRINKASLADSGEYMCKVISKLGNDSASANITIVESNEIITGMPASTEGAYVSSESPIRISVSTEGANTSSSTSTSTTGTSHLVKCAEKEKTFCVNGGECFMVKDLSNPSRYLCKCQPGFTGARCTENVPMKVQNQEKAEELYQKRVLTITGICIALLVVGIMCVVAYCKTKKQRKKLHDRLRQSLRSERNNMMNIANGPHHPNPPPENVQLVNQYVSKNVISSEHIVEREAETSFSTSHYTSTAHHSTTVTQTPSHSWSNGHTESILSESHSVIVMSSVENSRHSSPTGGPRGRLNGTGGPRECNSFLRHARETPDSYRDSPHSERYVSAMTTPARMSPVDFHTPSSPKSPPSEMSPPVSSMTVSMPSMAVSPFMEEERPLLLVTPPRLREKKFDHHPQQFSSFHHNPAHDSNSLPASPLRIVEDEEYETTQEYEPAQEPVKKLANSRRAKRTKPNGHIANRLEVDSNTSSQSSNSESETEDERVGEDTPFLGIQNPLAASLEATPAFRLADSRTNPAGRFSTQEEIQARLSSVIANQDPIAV
SMILES,composite z-score [1],composite z-score [2],composite z-score [3],composite z-score [4],composite z-score [5],composite z-score [6],composite z-score [7],z-score [8],composite z-score [9],composite z-score [10],composite z-score [11],z-score [12],z-score [13],z-score [14],composite z-score [15],z-score [16],composite z-score [17],composite z-score [18],composite z-score [19],composite z-score [20]
NC(=O)[C@@]1(Cc2ccccc2)N=C(c2ccc(OCCCO)cc2)O[C@H]1c1ccccc1,0.264,-0.154,-0.0891,0.501,1.08,1.45,0.994,-2.16 (inactive),0.182,-0.189,0.439,3.21 (inactive),1.04 (inactive),-0.0393 (inactive),2.41,1.95 (inactive),0.0694,0.0537,-0.0043,-0.0996
C=CCN1C(=O)[C@]2(Cc3ccccc3)N=C(c3ccc(OCCCO)cc3)O[C@@H]2c2ccccc21,-0.0832,0.481,-0.0119,-0.0215,1.35,1.55,1.41,-1.05 (inactive),0.395,-0.0994,1.53,0.331 (inactive),-0.694 (inactive),1.46 (inactive),3.13,0.482 (inactive),0.295,1.2,1.15,0.133
COc1cc(CO)cc(I)c1O[C@H]1C=C(C(=O)NCCO)C[C@@H](NC[C@@H]2CCCO2)[C@@H]1O,-0.281,0.445,-0.085,0.674,0.041,0.625,1.09,-0.225 (inactive),0.59,-0.169,1.35,-0.396 (inactive),-0.424 (inactive),-0.0698 (inactive),1.91,1.6 (inactive),-0.17,1.26,0.554,-0.0033
CCCCCCCCCCC(O)C1C=CC2C(=O)NC(=O)C2N1Nc1ccc(Cl)cc1Cl (stereo not given),0.133,-1.22,-0.0667,0.159,-0.218,1.02,0.436,1.32 (inactive),0.0804,-0.0237,0.355,1.52 (inactive),-0.451 (inactive),0.309 (inactive),1.8,-2.39 (inactive),-0.0769,-0.729,0.102,-0.137
O=C(O)[C@@]1(CCS(=O)(=O)c2ccccc2)N=C(c2ccc(OCCCO)cc2)O[C@H]1c1ccccc1,0.132,-0.0272,0.0654,-0.029,0.604,1.62,1.06,2.18 (inactive),0.38,-0.0994,1.07,-0.326 (inactive),-5.25 (inactive),-0.934 (inactive),3.46,0.712 (inactive),0.16,-0.0519,-0.0296,-0.144
COc1cc2c(cc1O)C=[N+](Cc1cc3c(cc1Br)OCO3)CC2,0.305,0.08,-0.131,0.0873,-0.441,0.632,0.042,2.28 (inactive),-0.332,-0.137,0.168,0.213 (inactive),-9.96 (active),-0.208 (inactive),0.379,-1.52 (inactive),-0.0285,-0.833,-0.223,-0.188
CO[C@H]1O[C@H](CO)[C@@H](OC(=O)Nc2ccccc2-c2ccccc2)[C@H](OC(=O)Nc2ccccc2-c2ccccc2)[C@@H]1OC(=O)Nc1ccccc1-c1ccccc1,0.0212,0.503,-0.152,1.03,1.1,1.35,1.19,0.722 (inactive),0.807,-0.189,1.54,1.95 (inactive),0.181 (inactive),7.28 (inactive),2.96,1.59 (inactive),-0.0569,0.761,1.08,-0.0757
C=C(C)[C@@H]1CC=C(C(O)C2C=CC3C(=O)NC(=O)C3N2Nc2ccc(Cl)cc2Cl)CC1 (stereo not given in full),0.917,0.403,0.0095,0.117,1.42,1.35,0.953,1.3 (inactive),1.2,-0.0645,0.794,-9.03 (active),-5.22 (inactive),3.45 (inactive),2.91,-2.91 (inactive),0.325,-0.821,1.06,0.0044
COC(=O)[C@@]1(Cc2ccc(OC)cc2)[C@H]2c3cc(C(=O)N4CCCC4)n(Cc4nc5ccccc5[nH]4)c3C[C@H]2CN1C(=O)c1ccccc1,1.13,0.572,0.417,1,1.82,2.11,1.14,4.38 (inactive),1.65,-0.229,0.661,-0.0237 (inactive),0.955 (inactive),2.07 (inactive),3.73,0.138 (inactive),0.759,-0.214,1.05,0.225
C[N+](C)(C)CCCCCCNC(=O)[C@H]1C[C@H]2C(=O)N[C@@H](Cc3ccccc3)C(=O)N2[C@H]1c1cccc(OCCO)c1,-0.429,0.652,-0.0266,0.293,0.357,0.318,1.31,3.64 (inactive),-0.0975,-0.0645,1.15,-0.776 (inactive),0.703 (inactive),-0.282 (inactive),3.05,-0.0145 (inactive),0.0028,1.13,0.953,-0.0152
